Bioassay records as filed in PubChem.
Shown are actives, neighbours in structure and some others; about 3.2% of the full set was active somewhere.
TcdB inh: TcdB glycohydrolase inhibitors, primary screen, biochemical, single point, plate reader; Toxin B (Clostridioides difficile), P18177; inhibition, % at 9.99 µM; TcdB glycohydrolase enzymatic assay; hit rate 0.24% among 350,000
Mtb FBA inh: Mtb FBA enzyme inhibitors, primary screen, biochemical, fluorescence, strain H37Rv. inhibition, % at 1 µM. AID 588726, 2011. purified M. tuberculosis FBA, fluorescence read-out. Fructose-bisphosphate aldolase (Mycobacterium tuberculosis (strain ATCC 25618 / H37Rv)), …. hit rate 2.3% among 360,000; in the data active = inhibition above about 27%;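 note: 0% = vehicle and 100% = reference inhibitor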
Target sequence (P9WQA3 whole entry, looked up): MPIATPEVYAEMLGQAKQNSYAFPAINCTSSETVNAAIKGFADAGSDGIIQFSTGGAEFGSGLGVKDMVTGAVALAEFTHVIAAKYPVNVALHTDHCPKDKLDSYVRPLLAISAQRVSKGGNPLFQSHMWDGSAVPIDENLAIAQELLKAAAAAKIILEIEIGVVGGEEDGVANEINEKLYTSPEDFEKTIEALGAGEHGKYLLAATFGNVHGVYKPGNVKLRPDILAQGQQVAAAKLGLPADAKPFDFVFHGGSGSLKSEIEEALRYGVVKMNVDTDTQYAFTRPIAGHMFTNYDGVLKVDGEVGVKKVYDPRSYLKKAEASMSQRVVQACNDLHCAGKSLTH
GDH-TPI counter-1: GDH-TPI coupling enzyme inhibitors, primary screen, artefact control for M. tuberculosis FBA inhibitor project, biochemical, absorbance, full deck; GDH-TPI coupled enzyme counterscreen, NADH absorbance; hit rate 1.2% among 360,000; inhibition, % at 4.8 µM; in the data active = inhibition above about 30%;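 note: 0% = DMSO wells and 100% = wells lacking the enzyme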
Yp Topo-I inh: Yersinia pestis topoisomerase I inhibitors, primary screen, biochemical, cleavage product accumulation, plate reader, single point | Y. pestis Topo-I cleavage product accumulation | activity, % at 10 µM | hit rate 0.064% among 360,000 | AID 504884, 2011; in the data active = activity above about 50%, passing the limit was not always enough
PrPC surface inh: inhibitors of human cell surface prion protein PrPC, primary screen, cell-based, TR-FRET. TR-FRET read-out. inhibition, % at 13.8 µM. hit rate 0.43% among 370,000. AID 720596, 2013; in the data active = inhibition above about 24%; note: 0% = median of the test wells and 100% = reference compound wells
Mtb FBA confirm: M. tuberculosis aldolase blockers, biochemical, fluorescence, strain H37Rv, confirmation; shares compounds with Mtb FBA inh; purified M. tuberculosis FBA, fluorescence read-out; inhibition, % at 1 µM; hit rate 78% among 5,600; AID 651616, 2012; in the data active = inhibition above about 27%;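 note: 0% = vehicle wells and 100% = reference inhibitor wells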
GDH-TPI counter-2: GDH-TPI coupling enzyme inhibitors, artefact control for M. tuberculosis FBA inhibitor project, biochemical, fluorescence, high throughput | shares compounds with Mtb FBA inh | GDH-TPI coupled enzyme counterscreen | inhibition, % at 1 µM | hit rate 81% among 5,600 | AID 652141, 2013
GDH-TPI dose: GDH-TPI coupling enzyme inhibitors, dose response, artefact control for M. tuberculosis FBA inhibitor project, biochemical, fluorescence, IC50; hit rate 79% among 170; IC50, µM; shares compounds with Mtb FBA inh; GDH-TPI coupled enzyme assay, artifact counterscreen; call rule not given here
* hit, by the source's call; . = not tested or not shown; + = active, no number. Cut-off read from the data, not from the text of the source, unless noted: active = inhibition above about 10%; inactive = the rest.

SMILES	TcdB inh	Mtb FBA inh	GDH-TPI counter-1	Yp Topo-I inh	PrPC surface inh	Mtb FBA confirm	GDH-TPI counter-2	others
O=C(/C=C/c1cccc(F)c1)Nc1ccc(S(=O)(=O)Nc2ncccn2)cc1	0	93*	29	5	-9	29*	4	GDH-TPI dose=>10
Cc1ccc(-n2c(=O)[nH]c3c(C(N)=O)nc(C(C)C)nc32)cc1	2	10	18	-9	-1	.	.
COc1ccccc1-c1c(C)oc2cc(OC(=O)c3ccco3)ccc2c1=O	.	36*	1	18	6	15	1	GDH-TPI dose=4.5*
C[C@@H]1CCCCO[C@H](CN(C)C(=O)Nc2ccc(C(F)(F)F)cc2)[C@@H](C)CN([C@@H](C)CO)C(=O)c2cc(NC(=O)C3CCCCC3)ccc2O1	-1	.	.	.	.	.	.
COc1cc(CC(=O)N2CCc3ccccc32)cc(OC)c1OC	.	-2	3	-3	2	.	.
CNc1ncnc2sc(-c3ccccc3)cc12	1	46*	12	4	-9	52*	36*
C[C@H]1CN([C@@H](C)CO)C(=O)Cc2cc(NS(=O)(=O)c3cn(C)cn3)ccc2O[C@@H]1CN(C)Cc1ccc(C(=O)Nc2ccccc2N)cc1	0	.	.	.	.	.	.
CCCCc1cc(=O)oc2cc(C)cc(OC(C)C(=O)NCc3ccncc3)c12 (configuration not stated)	1	42*	1	6	-3	109*	76*
CCC(C)Sc1cccc(-c2nc3cc(C)ccn3c2NC2CCCCC2)c1 (configuration not stated)	-1	45*	24	18	17	140*	133*
C[C@H]1CN([C@@H](C)CO)S(=O)(=O)c2ccc(C3=CCCC3)cc2O[C@@H]1CN(C)S(=O)(=O)c1cn(C)cn1	0	.	.	.	.	.	.
Cc1cc2nccc(-c3ccc(F)cc3)n2n1	0	3	-3	-4	-4	.	.
CCCn1nc2cc(C(=O)NCc3ccc(OC)cc3)ccc2c1OCC	0	48*	3	7	-7	60*	32*
Cc1nn(-c2ccccc2)c(C)c1/C=N/NC(=O)c1cc(O)cc(O)c1	1	2	7	1	3	.	.
O=[N+]([O-])c1cc(-c2ccc(/C=N\n3cnnc3)o2)cc([N+](=O)[O-])c1	0	-1	29	-6	-45	.	.
COCCn1cc(C(=O)NCc2ccco2)c2c3ccccc3n(C)c2c1=O	-1	91*	14	8	0	+	+
C[C@H]1CN([C@@H](C)CO)C(=O)Cc2cc(NC(=O)CCN3CCOCC3)ccc2O[C@@H]1CN(C)S(=O)(=O)c1ccc(Cl)cc1	-1	.	.	.	.	.	.
O=C(Nc1ccc2c(c1)OCCO2)c1cccs1	1	38*	13	-2	4	12	10	GDH-TPI dose=>10
CC(=O)c1ccc(N2CCN(S(=O)(=O)c3ccc4c(c3)NC(=O)CC(=O)N4)CC2)cc1	-1	0	10	-7	-1	.	.
Cc1[nH]n(S(=O)(=O)Cc2ccccc2)c(=O)c1N=Nc1ccccc1Cl	-10	40*	-5	9	8	-4	-6
COc1cccc2c1cc1c(=O)n(CC(=O)NCCCN3CCN(C)CC3)nc(C)n12	0	102*	14	6	-4	93*	88*
N#CC(c1nc2ccccc2nc1N1CCCC1)S(=O)(=O)c1ccccc1 (configuration not stated)	.	106*	15	8	-6	+	182*
CCCCc1cc(=O)oc2cc(C)cc(OCC(=O)N[C@@H](CSCc3ccccc3)C(=O)O)c12	-2	46*	10	22	8	128*	99*
Nc1cc(Cl)ccc1C(=O)OCC(=O)NC1CCCCCCC1	0	27*	7	29	-2	73*	56*
CCC(=O)N1[C@@H]2Cn3c(ccc(C4=CCCC4)c3=O)[C@H]1[C@@H](C(=O)NCC1CCCCC1)[C@@H]2CO	1	.	.	.	.	.	.
Cc1c(Cc2ccccc2)c(=O)oc2cc(OCC(=O)NCc3ccccn3)ccc12	-1	78*	13	11	10	88*	70*
SMILES	TcdB inh	Mtb FBA inh	GDH-TPI counter-1	Yp Topo-I inh	PrPC surface inh	Mtb FBA confirm	GDH-TPI counter-2	others
C[C@@H]1CN([C@H](C)CO)C(=O)c2cc(NS(C)(=O)=O)ccc2O[C@H]1CN(C)C(=O)Nc1ccc(C(F)(F)F)cc1	-1	.	.	.	.	.	.
C[C@@H]1CN([C@H](C)CO)C(=O)c2cc(C#CC(C)(C)O)cnc2O[C@@H]1CN(C)C(=O)c1ccccc1F	1	.	.	.	.	.	.
CC1CCC(N2CCN(S(C)(=O)=O)CC2)CC1 (configuration not stated)	1	56*	6	5	3	110*	102*
COc1ccc(NC(=O)N(C)C[C@H]2OCCCC[C@@H](C)Oc3ccc(NC(=O)CCC(F)(F)F)cc3C(=O)N([C@@H](C)CO)C[C@@H]2C)cc1	0	.	.	.	.	.	.
COc1cc2c(cc1OC)-c1cc(Nc3ccc(N(C)C)cc3)nc(=O)n1CC2	-19	5	18	4	9	.	.
Cc1ccc(S(=O)(=O)N(C)C[C@@H]2Oc3ccc(NC(=O)CCN4CCOCC4)cc3CC(=O)N([C@H](C)CO)C[C@H]2C)cc1	-2	.	.	.	.	.	.
COC(=O)[C@@H]1[C@@H](CO)[C@@H]2Cn3c(ccc(C4=CCCCC4)c3=O)[C@@H]2N1C(=O)C1CC1	0	.	.	.	.	.	.
C[C@H](CO)N1C[C@H](C)[C@@H](CN(C)C(=O)NC2CCCCC2)Oc2ccc(NS(=O)(=O)c3ccc(Cl)cc3)cc2CC1=O	0	.	.	.	.	.	.
CCC(=O)N1CC2(C1)[C@H](c1ccccc1)[C@H](CO)N2CC1CCOCC1	0	.	.	.	.	.	.
COc1ccc(NC(=O)Nc2ccc3c(c2)CC(=O)N([C@H](C)CO)C[C@H](C)[C@H](CN(C)S(=O)(=O)c2ccc(F)cc2)O3)cc1	0	.	.	.	.	.	.
CCCN1C[C@H](C)[C@@H](OC)CN(C)C(=O)c2cc(NC(=O)c3ccccc3F)ccc2OC[C@H]1C	1	.	.	.	.	.	.
CCOCCCNC(=O)c1cc2c(-c3ccc(Cl)cc3)nn(C)c2s1	1	63*	12	12	-8	71*	55*
O=C(COc1nnc2ccccn12)N1CCN(S(=O)(=O)c2ccccc2)CC1	.	35*	2	-7	-7	-5	-3
O=C(CSc1nc2ccccc2c(=O)n1CCCO)Nc1ccc2c(c1)OCCO2	-2	2	-4	25	5	.	.
C[C@H](NC(=O)C[C@H]1CC[C@H]2[C@@H](COC[C@@H](O)CN2C(=O)Nc2cccc(F)c2)O1)c1ccccc1	0	.	.	.	.	.	.
CCn1cc(C2C(C(=O)Nc3ccc(Br)cn3)=C(C)NC3=C2C(=O)CCC3)c(C)n1 (configuration not stated)	.	33*	13	-1	-2	132*	94*
CCCCn1nc2cc(C(=O)NCc3ccco3)ccc2c1OCC	.	27*	10	10	-3	-3	-5
